Experimental data taken from the supplement of paper PMC12636033.
± gives the standard deviation of the averaged measurements. The full ranking holds about 33,000 sequences; the median of “E-score (rank enrichment, -0.5 to 0.5)” is about -0.0068, and the highest 2% start at about 0.24. This is one part of a sample in which the highest values are shown more often than they occur.

System: muMax20 (Max(13-93) K31hArg/K57hArg, M65Nle)
Assay: PBM 8-mer E-score (E-score (rank enrichment, -0.5 to 0.5)); higher = stronger preferential binding
Procedure: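 Protein binding microarray (universal PBM chip covering all 10-mers in fixed probe flanks) with chemically synthesized human Max(13-93) bHLH-LZ analogs (not full-length Max) bearing noncanonical residues (hArg, Tha, Aib, Nle at 65) and aromatic Cys staples. Read-out per 8-mer (and its reverse complement): E-score (rank-based enrichment, -0.5 to 0.5) and Z-score of median probe intensity.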

Compared with AAAGCATA, CAAGCATA is lower in “PBM 8-mer E-score” value: 0.249 ± 0.045 for the first, 0.064995 ± 4.9e-05 for the second.

First: CAAGCTGA
Second: AAAGCTGG
The “PBM 8-mer E-score” value of the first is lower: -0.175 ± 0.11 for the first, 0.0179 ± 0.046 for the second.

TAAGCATA and AAAGCTGA are within error of each other in “PBM 8-mer E-score” value: 0.11 ± 0.096 for the first, 0.275 ± 0.086 for the second.

Compared with CAAGCATG, AAAGCATG is higher in “PBM 8-mer E-score” value: 0.134 ± 0.038 for the first, 0.25 ± 0.063 for the second.

AAAGCATT and AATAAGGG are within error of each other in “PBM 8-mer E-score” value: 0.1 ± 0.0071 for the first, 0.11 ± 0.12 for the second.

ACTGTCTA and CGACAAGA are within error of each other in “PBM 8-mer E-score” value: 0.0515 ± 0.052 for the first, -0.0978 ± 0.12 for the second.

GTCCAGGA and GAACGGGC are within error of each other in “PBM 8-mer E-score” value: -0.157 ± 0.032 for the first, -0.0738 ± 0.11 for the second.

ATCATACG and ATCATACA are within error of each other in “PBM 8-mer E-score” value: 0.184 ± 0.071 for the first, 0.28 ± 0.069 for the second.

Going from AACATACT to AACATAAA, the “PBM 8-mer E-score” value rises from 0.0528 ± 0.0084 to 0.168 ± 0.035.

ACCATACA and CACATACG are within error of each other in “PBM 8-mer E-score” value: 0.144 ± 0.051 for the first, 0.0977 ± 0.026 for the second.

AACATACA and TACATAAA are within error of each other in “PBM 8-mer E-score” value: 0.252 ± 0.0071 for the first, 0.239 ± 0.025 for the second.

First: CACATAAA
Second: AACATACG
The “PBM 8-mer E-score” value of the first is lower: 0.2193 ± 0.00038 for the first, 0.278 ± 0.03 for the second.

First: AACATACC
Second: GTCATACA
The “PBM 8-mer E-score” value of the first is lower: 0.0171 ± 0.02 for the first, 0.118 ± 0.021 for the second.

Going from CGCGCTCA to ACTGCAAA, the “PBM 8-mer E-score” value rises from -0.127 ± 0.012 to 0.0247 ± 0.1.

AGGCGACA and GCGAACCC are within error of each other in “PBM 8-mer E-score” value: -0.105 ± 0.11 for the first, -0.0615 ± 0.025 for the second.

ATCTGACC and CAATCGCG are within error of each other in “PBM 8-mer E-score” value: 0.00987 ± 0.008 for the first, -0.0427 ± 0.086 for the second.

First: CAGATCTG
Second: CACATACA
The “PBM 8-mer E-score” value of the first is lower: -0.123 ± 0.089 for the first, 0.112 ± 0.072 for the second.

TACATACA and GACATACA are within error of each other in “PBM 8-mer E-score” value: 0.26 ± 0.025 for the first, 0.167 ± 0.11 for the second.

First: ACGATGCC
Second: ATATGCCA
The “PBM 8-mer E-score” value of the first is lower: -0.151 ± 0.016 for the first, 0.242 ± 0.062 for the second.

CTATGCCA and ATATGCCG are within error of each other in “PBM 8-mer E-score” value: 0.0539 ± 0.12 for the first, 0.0671 ± 0.1 for the second.

TCGTGCAA and CCGTGCAC are within error of each other in “PBM 8-mer E-score” value: 0.0413 ± 0.0064 for the first, 0.0347 ± 0.013 for the second.

ACGTGCAA and ACGTGCAC are within error of each other in “PBM 8-mer E-score” value: 0.251 ± 0.095 for the first, 0.334 ± 0.11 for the second.

Going from CCGTGCTA to GCGTGCTA, the “PBM 8-mer E-score” value rises from -0.0534 ± 0.02 to 0.138 ± 0.033.

Compared with AAGTGCAT, GCGTGCAC is higher in “PBM 8-mer E-score” value: 0.132 ± 0.029 for the first, 0.208 ± 0.024 for the second.

Going from CCGTGCAA to ACGTGCAT, the “PBM 8-mer E-score” value rises from -0.0343 ± 0.018 to 0.33 ± 0.053.

First: ACGTGCTA
Second: AGGTGCAT
The “PBM 8-mer E-score” value of the first is higher: 0.278 ± 0.041 for the first, 0.0164 ± 0.091 for the second.

CAAGCTCG and AAGACCCT are within error of each other in “PBM 8-mer E-score” value: -0.109 ± 0.086 for the first, 0.0269 ± 0.086 for the second.

GACCGTGC and AGCCTCAA are within error of each other in “PBM 8-mer E-score” value: -0.11 ± 0.054 for the first, -0.0979 ± 0.089 for the second.

CGTCTCGC and CTAGCCAG are within error of each other in “PBM 8-mer E-score” value: -0.117 ± 0.017 for the first, -0.0885 ± 0.015 for the second.

GACACGAC and GGTGCAAA are within error of each other in “PBM 8-mer E-score” value: 0.0582 ± 0.097 for the first, 0.0271 ± 0.074 for the second.

CTCGCCTC and CCTCAGTA are within error of each other in “PBM 8-mer E-score” value: -0.157 ± 0.053 for the first, -0.184 ± 0.019 for the second.

Going from AGGTTTAG to ACGTGCAG, the “PBM 8-mer E-score” value rises from -0.0204 ± 0.08 to 0.252 ± 0.00027.

Going from ACGTGCCG to CCGTGCAG, the “PBM 8-mer E-score” value falls from 0.207 ± 0.098 to -0.128 ± 0.047.

Compared with CTGTAGGC, GACAACAA is higher in “PBM 8-mer E-score” value: -0.151 ± 0.011 for the first, 0.125 ± 0.046 for the second.

Going from CGTCTGGC to CATAATAC, the “PBM 8-mer E-score” value rises from -0.194 ± 0.022 to 0.26 ± 0.066.

First: TATAATAA
Second: AATAATAT
The “PBM 8-mer E-score” value of the first is higher: 0.315 ± 0.015 for the first, 0.244 ± 0.011 for the second.

GATAATAC and ACTAATAG are within error of each other in “PBM 8-mer E-score” value: 0.204 ± 0.073 for the first, 0.191 ± 0.025 for the second.

CATAATAG and TGTAATAA are within error of each other in “PBM 8-mer E-score” value: 0.229 ± 0.017 for the first, 0.189 ± 0.076 for the second.

Going from CATAATAA to AATAATAC, the “PBM 8-mer E-score” value falls from 0.216 ± 0.021 to 0.16 ± 0.018.

GATAATAA and ACTAATAT are within error of each other in “PBM 8-mer E-score” value: 0.164 ± 0.034 for the first, 0.199 ± 0.0057 for the second.

First: AATAATAG
Second: CAGCCTGA
The “PBM 8-mer E-score” value of the first is higher: 0.263 ± 0.024 for the first, -0.0558 ± 0.092 for the second.

CGGCGGAA and AATTGCTC are within error of each other in “PBM 8-mer E-score” value: -0.0106 ± 0.03 for the first, -0.0189 ± 0.0015 for the second.

ACTAGATC and CGCACCAG are within error of each other in “PBM 8-mer E-score” value: -0.0146 ± 0.044 for the first, -0.0279 ± 0.043 for the second.

ATGAGACC and CTGTCCTC are within error of each other in “PBM 8-mer E-score” value: -0.0938 ± 0.12 for the first, -0.0695 ± 0.18 for the second.

First: CGTCCTGC
Second: ATAGCTGG
The “PBM 8-mer E-score” value of the first is higher: -0.0779 ± 0.08 for the first, -0.243 ± 0.062 for the second.

CCTAATAA and AATACTAA are within error of each other in “PBM 8-mer E-score” value: 0.103 ± 0.096 for the first, 0.158 ± 0.052 for the second.

First: ACTAATAA
Second: AATAATCC
The “PBM 8-mer E-score” value of the first is higher: 0.222 ± 0.015 for the first, 0.0218 ± 0.0033 for the second.

First: TCTAATAA
Second: AAAAATAA
The “PBM 8-mer E-score” value of the first is higher: 0.236 ± 0.032 for the first, 0.0636 ± 0.065 for the second.

AATACTAC and AATACTAT are within error of each other in “PBM 8-mer E-score” value: 0.197 ± 0.038 for the first, 0.265 ± 0.077 for the second.

First: AGTAATAG
Second: GGTAATAA
The “PBM 8-mer E-score” value of the first is higher: 0.227 ± 0.078 for the first, 0.0931 ± 0.008 for the second.

AGTAATAA and AATAATAA are within error of each other in “PBM 8-mer E-score” value: 0.271 ± 0.0094 for the first, 0.277 ± 0.011 for the second.

Going from AACGGAGT to ATCGTCGA, the “PBM 8-mer E-score” value falls from -0.013 ± 0.052 to -0.133 ± 0.025.

First: ATTGGATA
Second: ATAATGAC
The “PBM 8-mer E-score” value of the first is lower: -0.0183 ± 0.031 for the first, 0.122 ± 0.01 for the second.

First: CCAGTCCA
Second: TAAAAGTA
The “PBM 8-mer E-score” value of the first is lower: -0.0788 ± 0.061 for the first, 0.189 ± 0.074 for the second.

For GTGGGCAA, the “PBM 8-mer E-score” value was 0.0632 ± 0.065.
